Measurements as given in PubChem BioAssay (NCI).
Compounds without any hit were thinned out: in the full panel of roughly 83,000, 20% have a hit.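 Testing used 96-well plates and a 48-hour single-concentration exposure. Example: -40 means 40% of the starting cells died.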 The source made the active and inactive calls. Rule for the calls: active = growth percent below 10; inactive = the rest.

Assays:
Experiment in all cases: NCI-60 one-dose screen, 48 h (100 = growth as untreated, 0 = no growth, -100 = all killed)
HT29 colon = conditions: 10 µM unless noted
SNB-75 CNS = conditions: 10 µM
SNB-19 CNS = conditions: 10 µM unless noted
PC-3 prostate = conditions: 10 µM unless noted
SK-MEL-5 melanoma = conditions: 10 µM unless noted
UACC-62 melanoma = conditions: 10 µM unless noted
SK-MEL-28 melanoma = conditions: 10 µM unless noted
SK-MEL-2 melanoma = conditions: 10 µM unless noted
EKVX NSCLC = conditions: 10 µM unless noted
SN12C renal = conditions: 10 µM unless noted
UO-31 renal = conditions: 10 µM unless noted
TK-10 renal = conditions: 10 µM unless noted
A498 renal = conditions: 10 µM unless noted
CCRF-CEM leukemia = conditions: 10 µM unless noted
MOLT-4 leukemia = conditions: 10 µM unless noted
U251 CNS = conditions: 10 µM unless noted
LOX IMVI melanoma = conditions: 10 µM unless noted
ACHN renal = conditions: 10 µM unless noted
CAKI-1 renal = conditions: 10 µM unless noted

Measured: growth

OCc1ncc(-c2ccccc2)s1
inactive: HT29 colon 102% | SNB-75 CNS 78.8% | SNB-19 CNS 98.5% | PC-3 prostate 89.4% | SK-MEL-5 melanoma 105% | UACC-62 melanoma 106% | SK-MEL-28 melanoma 132% | SK-MEL-2 melanoma 113% | EKVX NSCLC 87.8% | SN12C renal 121% | UO-31 renal 97.9% | TK-10 renal 110% | A498 renal 116% | CCRF-CEM leukemia 90.6% | MOLT-4 leukemia 110%

CCCCCCCC/C=C/CCCCCCCC1=NC(C)(C)CN1C(C)(C)CO
active: HT29 colon -57.8% | U251 CNS -68.1% | SK-MEL-5 melanoma 4.8% | UACC-62 melanoma -25.3% | LOX IMVI melanoma -100% | SK-MEL-28 melanoma -63.9% | CCRF-CEM leukemia 3.32% | MOLT-4 leukemia -22.6%
inactive: SNB-75 CNS 38.5% | PC-3 prostate 44.9% | SK-MEL-2 melanoma 51.3% | EKVX NSCLC 66.2% | SN12C renal 48.7% | UO-31 renal 44.5% | TK-10 renal 62.1% | ACHN renal 21.6% | CAKI-1 renal 42.3% | A498 renal 88.8%

CCCCOc1ccc(/C=C2/SC(N3CCOCC3)=NC2=O)cc1OCC
inactive: HT29 colon 104% | SNB-19 CNS 90.8% | U251 CNS 95.2% | PC-3 prostate 87.1% | SK-MEL-5 melanoma 98.7% | UACC-62 melanoma 88.6% | LOX IMVI melanoma 89.1% | SK-MEL-28 melanoma 97.4% | SK-MEL-2 melanoma 102% | EKVX NSCLC 90.8% | SN12C renal 85.2% | UO-31 renal 79.4% | TK-10 renal 116% | ACHN renal 96% | CAKI-1 renal 84.8% | A498 renal 90.2% | CCRF-CEM leukemia 90% | MOLT-4 leukemia 101%

O=c1[nH]c(Nc2ccc(S(=O)(=O)O)cc2)nc2nc(Nc3ccc(NC(=S)Nc4ccccc4)cc3)nc(-c3ccc(O)cc3O)c12
inactive: HT29 colon 125% | SNB-75 CNS 96.3% | SNB-19 CNS 91.1% | U251 CNS 101% | PC-3 prostate 108% | SK-MEL-5 melanoma 114% | UACC-62 melanoma 91.5% | LOX IMVI melanoma 96.2% | SK-MEL-2 melanoma 101% | EKVX NSCLC 110% | SN12C renal 98.5% | UO-31 renal 73.9% | TK-10 renal 156% | ACHN renal 100% | CAKI-1 renal 134% | A498 renal 111% | CCRF-CEM leukemia 94.5% | MOLT-4 leukemia 91.4%

CCOC(=O)NNC(=S)Nc1ccccc1
inactive: HT29 colon 105% | SNB-75 CNS 95.2% | SNB-19 CNS 97.9% | U251 CNS 101% | PC-3 prostate 100% | SK-MEL-5 melanoma 100% | UACC-62 melanoma 95.5% | LOX IMVI melanoma 100% | SK-MEL-28 melanoma 106% | SK-MEL-2 melanoma 116% | SN12C renal 99% | UO-31 renal 89.4% | TK-10 renal 111% | ACHN renal 105% | CAKI-1 renal 92.3% | A498 renal 95.1% | CCRF-CEM leukemia 106% | MOLT-4 leukemia 106%

Cc1cc(C(C)(C)C)ccc1S
inactive: HT29 colon 97.5% | SNB-75 CNS 91.4% | SNB-19 CNS 105% | U251 CNS 109% | PC-3 prostate 85.6% | SK-MEL-5 melanoma 111% | UACC-62 melanoma 98.6% | LOX IMVI melanoma 103% | SK-MEL-28 melanoma 104% | SK-MEL-2 melanoma 93.4% | EKVX NSCLC 123% | SN12C renal 100% | UO-31 renal 90.3% | TK-10 renal 107% | CAKI-1 renal 93.1% | A498 renal 92.8% | CCRF-CEM leukemia 96% | MOLT-4 leukemia 81.3%

CC(C)NCCCNC1=C(Cl)C(=O)c2ccccc2C1=O
inactive: HT29 colon 83.1% | SNB-75 CNS 79.4% | U251 CNS 52.9% | PC-3 prostate 57.5% | SK-MEL-5 melanoma 44.3% | UACC-62 melanoma 92.7% | LOX IMVI melanoma 25.9% | SK-MEL-28 melanoma 112% | SK-MEL-2 melanoma 125% | EKVX NSCLC 80.4% | SN12C renal 91.7% | UO-31 renal 81.9% | TK-10 renal 114% | ACHN renal 81.1% | CAKI-1 renal 66.7% | A498 renal 88.1% | CCRF-CEM leukemia 76.6%
active: MOLT-4 leukemia -45.8%

c1cc2[nH]ncc2cc1-c1nc2ccc3[nH]ncc3c2c2c1CCC2
inactive: HT29 colon 37.9% | SNB-75 CNS 34.9% | SNB-19 CNS 69.5% | U251 CNS 43.6% | PC-3 prostate 54.5% | SK-MEL-5 melanoma 56.6% | UACC-62 melanoma 15.4% | LOX IMVI melanoma 40.4% | SK-MEL-2 melanoma 19% | SN12C renal 63.9% | UO-31 renal 38% | TK-10 renal 30.8% | ACHN renal 23.8% | CAKI-1 renal 23.3% | CCRF-CEM leukemia 30.2% | MOLT-4 leukemia 20.9%
active: A498 renal -3.31%

O=C1NN(C(=O)c2ccc(Cl)cc2)C(c2ccccc2)=N/C1=C\c1ccc(F)cc1
inactive: HT29 colon 97.4% | SNB-19 CNS 78.8% | U251 CNS 40.1% | PC-3 prostate 81.4% | SK-MEL-5 melanoma 88.1% | UACC-62 melanoma 74% | LOX IMVI melanoma 88.3% | SK-MEL-28 melanoma 107% | EKVX NSCLC 90.7% | SN12C renal 78.1% | UO-31 renal 75.6% | TK-10 renal 109% | ACHN renal 83.2% | CAKI-1 renal 85.1% | A498 renal 73.1% | MOLT-4 leukemia 36.2%

Clc1cc2c(nn1)Nc1ccccc1S2
active: SK-MEL-2 melanoma -4.79%
inactive: HT29 colon 102% | SNB-19 CNS 88.5% | U251 CNS 97.3% | PC-3 prostate 92.4% | SK-MEL-5 melanoma 95% | UACC-62 melanoma 95.2% | LOX IMVI melanoma 98.6% | SK-MEL-28 melanoma 109% | EKVX NSCLC 52.3% | SN12C renal 97.1% | UO-31 renal 106% | TK-10 renal 129% | ACHN renal 99.1% | A498 renal 89.1% | MOLT-4 leukemia 96.3%

Cc1ccc(S(=O)(=O)n2cc(C(=O)C(=O)N3CCOCC3)c3ccccc32)cc1
inactive: SNB-75 CNS 104% | SNB-19 CNS 99.5% | U251 CNS 93.8% | PC-3 prostate 67.5% | SK-MEL-5 melanoma 88.1% | UACC-62 melanoma 68.1% | LOX IMVI melanoma 83.9% | SK-MEL-28 melanoma 117% | SK-MEL-2 melanoma 97% | EKVX NSCLC 88% | SN12C renal 87.8% | UO-31 renal 59.7% | TK-10 renal 94.6% | ACHN renal 83.9% | CAKI-1 renal 80.1% | A498 renal 118% | CCRF-CEM leukemia 93.6% | MOLT-4 leukemia 81.5%

COc1cc(NCCCCCN)c2ncccc2c1
inactive: HT29 colon 118% | U251 CNS 107% | PC-3 prostate 108% | SK-MEL-5 melanoma 111% | LOX IMVI melanoma 103% | SK-MEL-28 melanoma 114% | SK-MEL-2 melanoma 126% | EKVX NSCLC 113% | UO-31 renal 86.9% | TK-10 renal 119% | CAKI-1 renal 96.7% | A498 renal 116% | MOLT-4 leukemia 88.3%

CCc1ccc(-c2ccc(=O)n(-c3ccc(S(N)(=O)=O)cc3)n2)cc1
inactive: HT29 colon 11.8% | SNB-19 CNS 57.6% | U251 CNS 35% | PC-3 prostate 35% | SK-MEL-5 melanoma 12.9% | UACC-62 melanoma 38.5% | LOX IMVI melanoma 55.1% | SK-MEL-28 melanoma 49.4% | EKVX NSCLC 69.1% | SN12C renal 58.4% | UO-31 renal 38.4% | TK-10 renal 76.8% | ACHN renal 60.3% | CAKI-1 renal 36.7% | A498 renal 40.3% | CCRF-CEM leukemia 27.9% | MOLT-4 leukemia 16%
active: SK-MEL-2 melanoma 1.5%

C=C1CC2(OC1=O)C(=O)N(CCCN1C(=O)C3(CC(=C)C(=O)O3)c3ccccc31)c1ccccc12 (stereo not drawn)
active: HT29 colon -51.5% | LOX IMVI melanoma -82.8% | SK-MEL-28 melanoma -13.8% | SN12C renal -38.6% | UO-31 renal -39.3% | TK-10 renal -9.34% | ACHN renal -17.9% | CAKI-1 renal -7.27% | CCRF-CEM leukemia -13.8% | MOLT-4 leukemia 1.03%
inactive: SNB-19 CNS 76.6% | U251 CNS 45.4% | PC-3 prostate 51.3% | SK-MEL-5 melanoma 74.4% | UACC-62 melanoma 23.2% | SK-MEL-2 melanoma 52.8% | EKVX NSCLC 69.9% | A498 renal 70.4%

O=C(CN1CCN(c2cc3c(cc2F)c(=O)c(C(=O)N/N=C/c2ccccc2O)cn3C2CC2)CC1)N/N=C\c1ccccc1O
inactive: HT29 colon 39.2% | SNB-19 CNS 29.9% | U251 CNS 24.8% | PC-3 prostate 30.3% | SK-MEL-2 melanoma 33.2% | EKVX NSCLC 23% | SN12C renal 24.7% | TK-10 renal 43.2% | ACHN renal 13.5% | A498 renal 86.1%
active: SK-MEL-5 melanoma -47.5% | UACC-62 melanoma 0.0993% | LOX IMVI melanoma 2.01% | UO-31 renal 4.8% | CAKI-1 renal 5.22% | CCRF-CEM leukemia 8.24% | MOLT-4 leukemia 9.45%

Cc1ccc2nc(Cl)cc(=O)n2c1
inactive: SNB-75 CNS 115% | U251 CNS 119% | PC-3 prostate 96.9% | SK-MEL-5 melanoma 120% | UACC-62 melanoma 102% | LOX IMVI melanoma 112% | SK-MEL-28 melanoma 120% | SK-MEL-2 melanoma 107% | EKVX NSCLC 114% | SN12C renal 101% | UO-31 renal 84.3% | TK-10 renal 109% | ACHN renal 99.1% | CAKI-1 renal 111% | A498 renal 107% | CCRF-CEM leukemia 94.4% | MOLT-4 leukemia 106%

CC12CCC3C4(C)COC(c5ccccc5Cl)OC4CCC3(C)C1CC(C1=CCOC1=O)O2 (stereo not drawn)
inactive: HT29 colon 57.1% | SNB-19 CNS 78.7% | U251 CNS 74.1% | PC-3 prostate 47.9% | SK-MEL-5 melanoma 17.1% | UACC-62 melanoma 45.8% | LOX IMVI melanoma 58.6% | SK-MEL-28 melanoma 60.5% | SK-MEL-2 melanoma 77.4% | EKVX NSCLC 63.7% | SN12C renal 70.2% | UO-31 renal 53.9% | TK-10 renal 94.9% | ACHN renal 58.8% | CAKI-1 renal 56.1% | A498 renal 50.8% | CCRF-CEM leukemia 66.8% | MOLT-4 leukemia 34.5%

Cc1ccc(S(=O)(=O)NCCNc2cc(-c3cn(C(C)(C)C)nc3-c3cccc(O)c3)ccn2)cc1
inactive: HT29 colon 17.2% | SNB-19 CNS 84.4% | U251 CNS 62.9% | PC-3 prostate 46.7% | SK-MEL-5 melanoma 30.9% | UACC-62 melanoma 77% | LOX IMVI melanoma 47.4% | SK-MEL-28 melanoma 57.7% | SK-MEL-2 melanoma 84.3% | EKVX NSCLC 64.6% | SN12C renal 66.5% | UO-31 renal 58% | TK-10 renal 103% | ACHN renal 78.9% | CAKI-1 renal 77% | A498 renal 80.8% | MOLT-4 leukemia 48.4%
